Results published in PubChem BioAssay (Tox21).
Results filed as inconclusive are left out. Active and inactive are the calls of the source. Calls come from the whole dose curve; as a rule, active = well fitted curve in the direction sought with a large enough effect in the repeat runs; inconclusive = weak or mixed curves; inactive = no such curve, though single readings can be large; an effect the other way counts as inactive or inconclusive.

How the values were obtained:
[1] = qHTS RealTime-Glo MT Cell Viability Assay in HEK293 cells - 16 hour (AID 1224872); note: nearly all actives have a fitted effect of over 50% in size; note: potency is the fitted concentration of half-maximal effect; for activity change, negative = cytotoxicity: top concentration of the series differs between compounds
Method in brief: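 Assay medium contained NanoLuc luciferase plus cell-permeant prosubstrate, added with HEK293 cells at 600 cells/well. After 5 h at 37 C/5% CO2 compounds were added; plates stayed at 37 C for 40 h with serial luminescence reads.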

[2] = qHTS RealTime-Glo MT Cell Viability Assay in HEK293 cells - 40 hour (AID 1224874); conditions: RealTime-Glo luminescence; max response: hits give low values; note: nearly all actives have a fitted effect of over 50% in size; note: potency is the fitted concentration of half-maximal effect
Method in brief: (§1)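 600 cells/well were plated with the nonlytic NanoLuc/prosubstrate reagent, pre-incubated 5 h, then given 23 nL of compound in DMSO. Incubation at 37 C for 40 h, with luminescence from viable-cell-reduced substrate read repeatedly from 0 h.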

[3] = A CellTox Green Cytotoxicity Assay to monitor cytotoxicity in HepG2 cells - 16 hour (AID 1224876); note: nearly all actives have a fitted effect of over 45% in size; note: potency is the fitted concentration of half-maximal effect
Method in brief: (§2)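 HepG2 cells, 600/well, preincubated 5 h with CellTox Green dye, then exposed to Tox21 compounds in DMSO at 37 C for up to 40 h. Dead-cell DNA fluorescence read at the indicated time point.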

[4] = qHTS RealTime-Glo MT Cell Viability Assay in HepG2 cells - 32 hour (AID 1224877); note: nearly all actives have a fitted effect of over 55% in size; note: potency is the fitted concentration of half-maximal effect
Method in brief: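 qHTS, HepG2, 600 cells/well, RealTime-Glo (NanoLuc + prosubstrate) added with cells; 5 h preincubation; DMSO compound addition; 37 C; luminescence at 0/8/16/24/32/40 h.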

[5] = A CellTox Green Cytotoxicity Assay to monitor cytotoxicity in HepG2 cells - 24 hour (AID 1224878); note: nearly all actives have a fitted effect of over 45% in size; note: potency is the fitted concentration of half-maximal effect
Method in brief: as §2

[6] = A CellTox Green Cytotoxicity Assay to monitor cytotoxicity in HepG2 cells - 40 hour (AID 1224879); note: nearly all actives have a fitted effect of over 40% in size; note: potency is the fitted concentration of half-maximal effect
Method in brief: as §2

[7] = qHTS RealTime-Glo MT Cell Viability Assay in HEK293 cells - 0 hour (AID 1224880); note: top concentration of the series differs between compounds; nearly all actives have a fitted effect of over 45% in size
Method in brief: as §1

[8] = A CellTox Green Cytotoxicity Assay to monitor cytotoxicity in HEK293 cells - 32 hour (AID 1224881); note: nearly all actives have a fitted effect of over 40% in size; note: potency is the fitted concentration of half-maximal effect
Method in brief: (§3)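 HEK293 cells, 600/well, were preincubated 5 hours and then exposed to compounds at 37 C for up to 40 hours. A cell-impermeant cyanine dye staining dead-cell DNA was read by fluorescence at 0, 8, 16, 24, 32 and 40 h time points.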

[9] = A CellTox Green Cytotoxicity Assay to monitor cytotoxicity in HEK293 cells - 24 hour (AID 1224875); note: series mostly up to about 77 µM; nearly all actives have a fitted effect of over 45% in size
Method in brief: as §3

[10] = qHTS RealTime-Glo MT Cell Viability Assay in HepG2 cells - 8 hour (AID 1224873); note: nearly all actives have a fitted effect of over 55% in size; note: potency is the fitted concentration of half-maximal effect
Method in brief: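 HepG2 cells (600/well) mixed with RealTime-Glo MT reagent, settled 5 h at 37 C/5% CO2 before compound addition. Nonlytic NanoLuc luminescence from viable-cell prosubstrate reduction read repeatedly during 40 h treatment at 37 C.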
% is set by controls: 0 for no effect and ±100 for the full control effect.

C/C(=C(\CCOP(=O)(O)O)SC(=O)c1ccccc1)N(C=O)Cc1cnc(C)nc1N
inactive: activity change, negative = cytotoxicity [1] 2.81% [at 6.97 µM] | max response [2] 6.16% | cytotoxicity increase [3] 0.668% [at 6.97 µM] | activity change, negative = cytotoxic [4] 2.64% [at 6.97 µM] | cytotoxicity [5] -0.377% [at 6.97 µM] | cytotoxicity increase [6] -0.293% [at 6.97 µM] | activity change, negative = cytotoxicity [7] 2.7% [at 6.97 µM] | cytotoxicity increase [8] -7.02% [at 6.97 µM]

C[C@@H]1C[C@H]2[C@@H]3CCC4=CC(=O)C=C[C@]4(C)[C@@]3(F)[C@@H](O)C[C@]2(C)[C@@]1(O)C(=O)COC(=O)c1ccncc1
inactive: Potency [1] | max response [2] -17.8% | Potency [3] | Potency [4] | Potency [5] | Potency [6] | Potency [8]

CCCNCC(O)COc1ccccc1C(=O)CCc1ccccc1 (stereo unspecified)
active: Potency [1] 2.13 µM | Potency [2] 2.39 µM
inactive: Potency [9] | Potency [4] | Potency [8]

O=S(=O)(Oc1ccc(Cl)cc1)c1ccccc1
inactive: Potency [10] | max response [2] -29.4% | Potency [9] | Potency [3] | Potency [4] | Potency [5] | Potency [6] | Potency [8]

CO[C@@H]1[C@H](OC(=O)/C=C/C=C/C=C/C=C/C(=O)O)CC[C@]2(CO2)[C@H]1[C@@]1(C)O[C@@H]1CC=C(C)C
inactive: Potency [10] | max response [2] 18.9% | Potency [9] | Potency [3] | Potency [4] | Potency [5] | Potency [6] | Potency [7]

O=[N+]([O-])c1cccc(S(=O)(=O)O)c1
inactive: Potency [10] | Potency [9] | Potency [3] | Potency [4] | Potency [5] | Potency [6] | Potency [7] | Potency [8]
active: Potency [2] 17.6 µM

CC(C)C[C@H]1C(=O)N2CCC[C@H]2[C@]2(O)O[C@](NC(=O)[C@@H]3C=C4c5cccc6[nH]c(Br)c(c56)C[C@H]4N(C)C3)(C(C)C)C(=O)N12
active: Potency [10] 13.2 µM | Potency [4] 13.2 µM
inactive: Potency [9] | Potency [3] | Potency [5] | Potency [6] | Potency [7] | Potency [8]

CN1CCC(=C2c3ccccc3Sc3ccccc32)CC1
active: Potency [5] 23.9 µM | Potency [6] 23.9 µM
inactive: Potency [1] | Potency [9]

CN1CCC(N(Cc2cccs2)c2ccccc2)CC1
inactive: Potency [1] | max response [2] -14.7% | Potency [4] | Potency [7]
active: Potency [5] 10.7 µM | Potency [6] 21.3 µM | Potency [8] 21.3 µM

OC(CN1CCC(Cc2ccc(F)cc2)CC1)c1ccc(Cl)cc1 (stereo unspecified)
active: Potency [1] 9.52 µM | Potency [2] 9.52 µM | Potency [5] 21.3 µM | Potency [6] 23.9 µM | Potency [8] 21.3 µM

CN(C)c1ccc(CCO)cc1
inactive: Potency [10] | Potency [9] | Potency [3] | Potency [4] | Potency [5] | Potency [6] | Potency [7] | Potency [8]

COc1ccc2cccc(CCNC(C)=O)c2c1
inactive: Potency [1] | Potency [4] | Potency [7]

N=c1ccn2c(n1)O[C@H]1[C@H](O)[C@@H](CO)O[C@H]12
active: Potency [6] 54.9 µM
inactive: Potency [10] | max response [2] 22.1% | Potency [9] | Potency [4] | Potency [7]

COc1cc2c(cc1OC)C(C(C(=O)N(CCc1ccc(OC)c(OC)c1OC)CCc1ccc(OC)c(OC)c1OC)c1ccccc1)=NCC2 (stereo unspecified)
active: Potency [1] 3.01 µM | Potency [2] 3.38 µM
inactive: Potency [9] | Potency [3] | Potency [6] | Potency [8]

CNCCCCOc1ccccc1Cc1ccccc1
inactive: Potency [10] | Potency [7]
active: Potency [2] 23.9 µM | Potency [3] 23.9 µM | Potency [5] 23.9 µM | Potency [6] 23.9 µM

c1ccc(C(O[C@H]2CCCN(CCc3ccc4c(c3)OCO4)C2)c2ccccc2)cc1
inactive: Potency [10] | max response [2] -24.8% | Potency [4] | Potency [7]

CCN(CC)CCNc1ccc(CNC=O)c2sc3ccc(OC)cc3c(=O)c12
inactive: Potency [3] | Potency [7] | Potency [8]
active: Potency [1] 27.5 µM | Potency [2] 8.71 µM | Potency [4] 19.5 µM

CCOC(=O)C1=C[C@]2(CC)CCCN3CCc4c(n1c1ccccc41)[C@@H]32
inactive: Potency [1] | Potency [9] | Potency [4] | Potency [8]

Nc1ccc(N)c2c1C(=O)c1ccccc1C2=O
inactive: Potency [9] | Potency [3] | Potency [4] | Potency [5] | Potency [6] | Potency [7] | Potency [8]

Cn1c(=O)cc(Oc2ccc(F)cc2F)c2cnc(NCC(C)(C)O)nc21
inactive: Potency [9] | Potency [3] | Potency [4] | Potency [5] | Potency [6] | Potency [7] | Potency [8]

CC(=O)c1ccc2c(c1)N(CCCN1CCC(CCO)CC1)c1ccccc1S2
inactive: Potency [10] | Potency [9] | Potency [4] | Potency [7]
active: Potency [3] 21.3 µM | Potency [5] 23.9 µM | Potency [6] 23.9 µM | Potency [8] 23.9 µM

COc1cc2nc(N3CCN(C(=O)C4COc5ccccc5O4)CC3)nc(N)c2cc1OC (stereo unspecified)
inactive: Potency [9] | Potency [3] | Potency [4] | Potency [8]
active: Potency [5] 23.9 µM | Potency [6] 23.9 µM

COc1ccc(C(=O)c2ccc(OC)cc2O)c(O)c1
active: Potency [2] 24.7 µM | Potency [6] 15.6 µM
inactive: Potency [3] | Potency [4] | Potency [7]

OCc1cc(C(O)CNCCCCCCOCCCCc2ccccc2)ccc1O (stereo unspecified)
active: Potency [3] 23.9 µM | Potency [5] 23.9 µM | Potency [6] 23.9 µM
inactive: Potency [7]

CN(C)C(=O)NC1(c2ccccc2)CCN(CC[C@@]2(c3ccc(F)c(F)c3)CN(C(=O)c3ccccc3)CCO2)CC1
inactive: Potency [9] | Potency [3] | Potency [4] | Potency [5] | Potency [7] | Potency [8]

O[C@@H](COc1cccc2ncccc12)CN1CCN(C2c3ccccc3[C@@H]3[C@H](c4ccccc42)C3(F)F)CC1 (stereo partly specified)
inactive: Potency [9] | Potency [3] | Potency [5] | Potency [6] | Potency [7] | Potency [8]

CCCCNc1ccc(C(=O)OCCOCCOCCOCCOCCOCCOCCOCCOCCOC)cc1
inactive: Potency [10] | Potency [9] | Potency [3] | Potency [4] | Potency [5] | Potency [6] | Potency [8]

CNCCCN1c2ccccc2CCc2ccccc21
inactive: Potency [10] | Potency [9] | Potency [7]
active: Potency [3] 26.8 µM | Potency [5] 26.8 µM | Potency [6] 26.8 µM

O=C(OCCCCCCOC(=O)c1ccccc1)c1ccccc1
inactive: Potency [3] | Potency [4] | Potency [5] | Potency [6] | Potency [7] | Potency [8]

CCCCC(CC)CN1C(=O)C2C3C=CC(C3)C2C1=O (stereo unspecified)
active: Potency [8] 30.9 µM
inactive: Potency [10] | Potency [3] | Potency [4] | Potency [6] | Potency [7]
